A number with no mark means an inactive call. Calls of active or inactive are those of the source.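 The calls were made as follows: active = compound whose curve gives half-maximal concentration under 30 µM, top-dose inhibition above a set limit, tight estimate; inactive = the rest.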
Target: Integrin alpha-4 (Homo sapiens) (UniProt P13612)
Experiment: concentration series for VLA-4 modulators – cell-based, U937, HUTS-21 LIBS antibody, flow cytometry, dose response (AID 449766)
Conditions: U937 cells, HUTS-21 LIBS mAb binding; series mostly up to 20 µM

Integrin alpha-4 (Homo sapiens), sequence (P13612 whole entry, looked up): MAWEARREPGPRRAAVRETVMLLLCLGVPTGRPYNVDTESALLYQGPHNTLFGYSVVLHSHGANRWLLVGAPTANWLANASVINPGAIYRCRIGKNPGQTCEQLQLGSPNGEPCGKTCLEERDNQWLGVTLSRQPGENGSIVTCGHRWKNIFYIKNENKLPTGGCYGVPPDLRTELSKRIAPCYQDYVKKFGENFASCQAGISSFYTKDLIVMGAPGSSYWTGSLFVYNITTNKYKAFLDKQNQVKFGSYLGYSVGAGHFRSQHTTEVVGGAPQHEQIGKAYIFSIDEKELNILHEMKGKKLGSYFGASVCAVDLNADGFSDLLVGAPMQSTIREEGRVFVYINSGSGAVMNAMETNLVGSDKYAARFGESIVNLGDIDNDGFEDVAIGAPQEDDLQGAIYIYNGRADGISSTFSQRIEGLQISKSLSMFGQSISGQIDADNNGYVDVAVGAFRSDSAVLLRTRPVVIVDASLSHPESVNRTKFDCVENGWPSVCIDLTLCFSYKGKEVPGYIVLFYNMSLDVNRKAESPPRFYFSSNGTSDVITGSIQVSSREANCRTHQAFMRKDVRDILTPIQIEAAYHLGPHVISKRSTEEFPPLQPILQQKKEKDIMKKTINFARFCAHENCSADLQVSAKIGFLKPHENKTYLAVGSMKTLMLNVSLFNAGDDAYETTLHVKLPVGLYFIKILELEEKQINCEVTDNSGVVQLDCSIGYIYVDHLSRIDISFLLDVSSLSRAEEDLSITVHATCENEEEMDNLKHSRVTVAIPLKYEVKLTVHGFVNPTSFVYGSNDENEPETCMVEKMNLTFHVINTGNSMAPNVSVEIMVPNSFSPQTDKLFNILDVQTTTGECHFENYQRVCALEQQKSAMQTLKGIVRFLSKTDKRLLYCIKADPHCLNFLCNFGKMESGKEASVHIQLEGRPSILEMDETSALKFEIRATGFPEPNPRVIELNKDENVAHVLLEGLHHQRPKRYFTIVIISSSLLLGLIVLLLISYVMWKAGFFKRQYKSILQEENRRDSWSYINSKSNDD

Compound | outcome | inhibition
CCCCNC(=O)/C(C#N)=C/c1ccc(C(=O)OC)cc1 | inactive | 
COCCNC(=O)/C(C#N)=C/c1c(F)cccc1Cl | inactive | 
Nc1ccc(NS(=O)(=O)c2ccccc2)cc1 | inactive | 
O=C(Nc1ccc(OC(F)F)cc1)c1cc(S(=O)(=O)N2CCCCC2)ccc1N1CCOCC1 | inactive | 
COc1cc(NC(=O)c2cc(S(=O)(=O)N3CCCCC3)ccc2N2CCOCC2)cc(OC)c1 | inactive | 
CCOc1ccc(S(=O)(=O)Nc2cc(OC)ccc2OC)cc1 |  | -4.93% [at 0.74 µM]
COc1ccccc1-c1sc2cc3c(cc2c1-c1ccc(OCCN2CCCCC2)cc1)OCO3 | inactive | 
COc1ccc(C2=Nn3c(nnc3-c3ccc(OC)cc3)SC2)cc1 | inactive | 
COc1ccc(-c2sc3ccccc3c2-c2ccc(OCCN3CCOCC3)cc2)cc1 | inactive | 
CCOc1cccc(C2CC(=O)Nc3cc(OC)c(OC)cc32)c1 (stereo not given) | inactive | 
COC(=O)[C@@H]1[C@@H](C#N)C2(c3ccccc3-c3ccccc32)N(c2ccc(Cl)cc2)N1C#N | inactive | 
O=C(Oc1ccc(F)cc1C(=O)/C=C/c1cccs1)c1cccc([N+](=O)[O-])c1 | inactive | 
Nc1cccc(S(=O)(=O)Nc2ccccc2)c1 | inactive | 
CC(C)Oc1ccccc1C1CC(=O)Nc2cc3c(cc21)OCO3 (stereo not given) | inactive | 
COCCNC(=O)/C(C#N)=C/c1cccc(/C=C(\C#N)C(=O)NCCOC)c1 | inactive | 
Cc1ccc(C(=O)c2cc([N+](=O)[O-])ccc2N2CCOCC2)c(C)c1 | inactive | 
CCOCCCNC(=O)/C(C#N)=C/c1cc(Br)c(O)c(Br)c1 | inactive | 
COc1cccc(C2CC(=O)Nc3cc(OC)c(OC)cc32)c1 (stereo not given) | inactive | 

Compound | outcome | inhibition
CCCOc1ccccc1C1CC(=O)Nc2cc3c(cc21)OCO3 (stereo not given) | inactive | 
CCOc1ccc(C(=O)c2cc([N+](=O)[O-])ccc2N2CCOCC2)cc1 | inactive | 
Cc1ccc(S(=O)(=O)Nc2ccc(N(C)C)cc2)cc1 | inactive | 
O=C(Nc1ccccc1Cl)c1cc(S(=O)(=O)N2CCCCC2)ccc1N1CCOCC1 |  | -7.81% [at 0.25 µM]
COc1ccc(C2CC(=O)Nc3cc(OC)c(OC)cc32)cc1Br (stereo not given) | inactive | 
COc1cc2c(cc1OC)C(c1ccc(Br)cc1)CC(=O)N2 (stereo not given) | inactive | 
COCCNC(=O)/C(C#N)=C/c1ccc(C(=O)O)cc1 | inactive | 
Cc1ccc(NS(=O)(=O)c2ccc(-c3cnc(C4CC4)o3)cc2)c(C)c1 | inactive | 
COc1cccc(-c2sc3ccc(OC)cc3c2-c2ccc(OCCN3CCCC3)cc2)c1 | inactive | 
CCCCN1C(=O)C(=O)c2cc(Cl)ccc21 | inactive | 
O=C(c1ccccc1)c1cc([N+](=O)[O-])ccc1N1CCOCC1 | inactive | 
Nc1cc(S(=O)(=O)Nc2ccc(Br)cc2)ccc1Cl | inactive | 
COc1ccc(C)cc1S(=O)(=O)Nc1cccc(C)c1 | inactive | 
Cc1ccc(C)c(NC(=O)c2cc(S(=O)(=O)N3CCCCC3)ccc2N2CCOCC2)c1 | inactive | 
COc1ccc(S(=O)(=O)Nc2c(F)cccc2F)cc1 | inactive | 
Cc1ccc(C(=O)c2cc([N+](=O)[O-])ccc2N2CCOCC2)cc1C | inactive | 
COc1ccc(-c2sc3cc4c(cc3c2-c2ccc(OCCN3CCOCC3)cc2)OCO4)cc1 | inactive | 

— PubChem BioAssay AID449766 (NMMLSC, 2010)
